Assay results from the supplement of paper PMC8728848.
The entries come from a sample that favours the strongest signals as a whole.

Legend:
Test in all cases: glycan array binding signal (z-score within array); higher = stronger binding
Details in all cases: glycan notation: IUPAC condensed, linker removed; mutation: E227G
[1] = molecular target: GalNAc3S(b1-4)[Fuc(a1-3)]GlcNAc
How it was run: (§1)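 From the Consortium for Functional Glycomics database, 3228 arrays were curated, keeping only those whose protein sequence was available. Binding is given as a within-array Z-score averaged across arrays sharing a protein sequence and across linkers. Negative Z-scores can be read as non-binding.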

Glc(a1-4)Glc = molecular target: Glc(a1-4)Glc
How it was run: as §1

GlcA(b1-3)Gal = molecular target: GlcA(b1-3)Gal
How it was run: as §1

[2] = molecular target: GlcNAc(b1-2)Man(a1-3)[GlcNAc(b1-4)][GlcNAc(b1-2)Man(a1-6)]Man(b1-4)GlcNAc(b1-4)[Fuc(a1-6)]GlcNAc
How it was run: as §1

GlcNAc(b1-3)Gal(b1-4)Glc = molecular target: GlcNAc(b1-3)Gal(b1-4)Glc
How it was run: as §1

[3] = molecular target: GlcNAc(b1-3)Gal(b1-4)GlcNAc(b1-3)Gal(b1-4)GlcNAc(b1-2)Man(a1-3)[GlcNAc(b1-3)Gal(b1-4)GlcNAc(b1-3)Gal(b1-4)GlcNAc(b1-2)Man(a1-6)]Man(b1-4)GlcNAc(b1-4)[Fuc(a1-6)]GlcNAc
How it was run: as §1

[4] = molecular target: GlcNAc(b1-3)Gal(b1-4)GlcNAc(b1-3)GalNAc
How it was run: as §1

[5] = molecular target: GlcNAc(b1-3)Gal(b1-4)GlcNAc(b1-6)[GlcNAc(b1-3)]Gal(b1-4)GlcNAc
How it was run: as §1

[6] = molecular target: GlcNAc(b1-4)Gal(b1-4)GlcNAc
How it was run: as §1

[7] = molecular target: GlcNAc(b1-4)GlcNAc(b1-4)GlcNAc
How it was run: as §1

[8] = molecular target: GlcNAc(b1-4)GlcNAc(b1-4)GlcNAc(b1-4)GlcNAc(b1-4)GlcNAc
How it was run: as §1

GlcNAc(b1-6)GalNAc = molecular target: GlcNAc(b1-6)GalNAc
How it was run: as §1

[9] = molecular target: Kdn(a2-3)Gal(b1-4)[Fuc(a1-3)]GlcNAc
How it was run: as §1

[10] = molecular target: Man(a1-2)Man(a1-3)[Man(a1-2)Man(a1-6)]Man
How it was run: as §1

[11] = molecular target: Man(a1-2)Man(a1-3)[Man(a1-6)]Man(a1-6)[Man(a1-2)Man(a1-3)]Man(b1-4)GlcNAc(b1-4)GlcNAc
How it was run: as §1

Man(a1-3)[Man(a1-6)]Man = molecular target: Man(a1-3)[Man(a1-6)]Man
How it was run: as §1

[12] = molecular target: Man(a1-3)[Man(a1-6)]Man(a1-6)[Man(a1-3)]Man
How it was run: as §1

Neu5Ac(a2-3)Gal = molecular target: Neu5Ac(a2-3)Gal
How it was run: as §1

[13] = molecular target: Neu5Ac(a2-3)Gal(b1-3)GlcNAc(b1-2)Man(a1-3)[Neu5Ac(a2-3)Gal(b1-3)GlcNAc(b1-2)Man(a1-6)]Man(b1-4)GlcNAc(b1-4)GlcNAc
How it was run: as §1

[14] = molecular target: Neu5Ac(a2-3)Gal(b1-3)GlcNAc(b1-3)Gal(b1-4)GlcNAc
How it was run: as §1

[15] = molecular target: Neu5Ac(a2-3)Gal(b1-4)GlcNAc
How it was run: as §1

[16] = molecular target: Neu5Ac(a2-3)Gal(b1-4)GlcNAc(b1-2)Man(a1-3)[Neu5Ac(a2-3)Gal(b1-4)GlcNAc(b1-2)Man(a1-6)]Man(b1-4)GlcNAc(b1-4)GlcNAc
How it was run: as §1

[17] = molecular target: Neu5Ac(a2-3)Gal(b1-4)GlcNAc(b1-3)Gal(b1-4)GlcNAc(b1-2)Man(a1-3)[Neu5Ac(a2-3)Gal(b1-4)GlcNAc(b1-3)Gal(b1-4)GlcNAc(b1-2)Man(a1-6)]Man(b1-4)GlcNAc(b1-4)GlcNAc
How it was run: as §1

[18] = molecular target: Neu5Ac(a2-3)Gal(b1-4)[Fuc(a1-3)]GlcNAc(b1-3)Gal(b1-4)GlcNAc
How it was run: as §1

[19] = molecular target: Neu5Ac(a2-3)Gal(b1-4)[Fuc(a1-3)]GlcNAc(b1-6)[Gal(b1-3)]GalNAc
How it was run: as §1

[20] = molecular target: Neu5Ac(a2-3)[GalNAc(b1-4)]Gal(b1-4)GlcNAc
How it was run: as §1

[21] = molecular target: Neu5Ac(a2-6)Gal(b1-4)GlcNAc(b1-2)Man(a1-3)[Gal(b1-4)GlcNAc(b1-2)Man(a1-6)]Man(b1-4)GlcNAc(b1-4)GlcNAc
How it was run: as §1

[22] = molecular target: Neu5Ac(a2-6)Gal(b1-4)GlcNAc(b1-2)[Neu5Ac(a2-6)Gal(b1-4)GlcNAc(b1-4)]Man(a1-3)[GlcNAc(b1-4)][Neu5Ac(a2-6)Gal(b1-4)GlcNAc(b1-4)Man(a1-6)]Man(b1-4)GlcNAc(b1-4)GlcNAc
How it was run: as §1

Neu5Ac(a2-8)Neu5Ac = molecular target: Neu5Ac(a2-8)Neu5Ac
How it was run: as §1

[23] = molecular target: Neu5Ac(a2-8)Neu5Ac(a2-3)[Gal(b1-3)GalNAc(b1-4)]Gal(b1-4)Glc
How it was run: as §1

[24] = molecular target: Neu5Ac(a2-8)Neu5Ac(a2-8)Neu5Ac
How it was run: as §1

[25] = molecular target: Neu5Ac9Ac(a2-3)Gal(b1-3)GlcNAc
How it was run: as §1

[26] = molecular target: Neu5Gc(a2-6)Gal(b1-4)GlcNAc
How it was run: as §1

[27] = molecular target: Neu5Gc(a2-8)Neu5Ac(a2-3)Gal(b1-4)GlcNAc
How it was run: as §1

B1: Epa1-NP-mutant-E227G (Candida glabrata), Q6VBJ0 (protein)
chain: MILNPALFLNKCVCIYTTLILLLLTNGGYATSSNDISLASKDPTTFPLGCSPDITTPKKGLSMELYSYDFRKKGSYPCWDAAYLDPNYPRTGYKSHRLLAKVDGVTGNINFYYHATKGCTPQLGHLPASYNYPKPLTMTNFTMLLYGYFRPKVTGFHTFTISADDLLFVNFGAGNAFDCCRRDSSADHFGNYQAYAIWGSKTAKDELTVHLDAGVYYPIRLFYNNRGYDGALSFTFKTESNENTVSDFSEYFFSLDDTEEGCPGLISYDSSCASVKTSKIIGIDYHTETPNENLVPITKTIYHLGIPCTGTTTTPLCGSGFYDPLANKCVTINTSSTSSVTKTTSHTTSKEVSFHSSISSQKTLIPKSIPSPYGPIKSQSIPTEMETSSEISSSEYAFSDVISTPSHSPYTKKHSSLNSSSYTSTVIHSLTSYSISQGIFSTSLSEQNITSKSSTDKFSTATSMSNNITQSSIIISQFSTNNENYTTTSMHTSSDKISTETLNNSISTTTSILFSNSSTILKNNTTIISSDKDTHYHPVNPTIVCSTNKTEIICASITQPSISNSNNHWSSSVLKFNSTTVRSTLPSSAGSNETSINVPFSSSTESNTSTSSTSTSNSKMVRSTLPSSAGSNETSISVPFSSSTESNTSTSSTSTSNSKMVRSTLPSSAGSNETSINVPFSSSTESNTSTSSTSTSNSKTVRSTPFSSAGIIMTSLSQRNNKSASSYASSNSKCYNTADSCRKVHSTPSYLLTSSYTSEGVDYDCSLVSTKLKINDTNCVNNKHTTKSCLKTSVTTTIPTLEIKTARKSSSNTIGLHSYPTSSPNKSISSAPIIGYISSFKTIKTASPSYQTSDLTTITTITSLNNPGSTAVENTHESNDKSRKTSSNDISSKHSVIKETKDAVESSNKSHQTNTLKCSSIIIASSSHNSYESLGGTTLTLTLSKVYSPQNNDTLPFLEISEVNPSRTVLPESSKMMQYLTSTEERNKTARNTIATNIVSISTFHFEGEGNAIRMGYTQLLLMLIGIIVMNIGT
glycan array binding signal (z-score) [1]: -0.117
glycan array binding signal (z-score) (Glc(a1-4)Glc): -0.175
glycan array binding signal (z-score) (GlcA(b1-3)Gal): -0.114
glycan array binding signal (z-score) [2]: -0.217
glycan array binding signal (z-score) (GlcNAc(b1-3)Gal(b1-4)Glc): -0.256
glycan array binding signal (z-score) [3]: 0.132
glycan array binding signal (z-score) [4]: -0.16
glycan array binding signal (z-score) [5]: -0.203
glycan array binding signal (z-score) [6]: -0.157
glycan array binding signal (z-score) [7]: -0.161
glycan array binding signal (z-score) [8]: -0.177
glycan array binding signal (z-score) (GlcNAc(b1-6)GalNAc): -0.071
glycan array binding signal (z-score) [9]: -0.097
glycan array binding signal (z-score) [10]: -0.26
glycan array binding signal (z-score) [11]: -0.291
glycan array binding signal (z-score) (Man(a1-3)[Man(a1-6)]Man): -0.126
glycan array binding signal (z-score) [12]: -0.162
glycan array binding signal (z-score) (Neu5Ac(a2-3)Gal): -0.003
glycan array binding signal (z-score) [13]: 0.018
glycan array binding signal (z-score) [14]: -0.256
glycan array binding signal (z-score) [15]: -0.195
glycan array binding signal (z-score) [16]: -0.236
glycan array binding signal (z-score) [17]: -0.191
glycan array binding signal (z-score) [18]: -0.14
glycan array binding signal (z-score) [19]: -0.043
glycan array binding signal (z-score) [20]: -0.209
glycan array binding signal (z-score) [21]: -0.187
glycan array binding signal (z-score) [22]: -0.059
glycan array binding signal (z-score) (Neu5Ac(a2-8)Neu5Ac): -0.302
glycan array binding signal (z-score) [23]: 0.176
glycan array binding signal (z-score) [24]: -0.128
glycan array binding signal (z-score) [25]: -0.253
glycan array binding signal (z-score) [26]: -0.199
glycan array binding signal (z-score) [27]: -0.226
